Data reported in PubChem BioAssay (NCI).
Compounds without any hit were thinned out: in the full panel of roughly 79,000, 15% have a hit. Unmarked numbers belong to inactive results. Activity calls are given as the source filed them. No stated cut-off is given here; in the data, active means growth inhibition above about 70%; inactive means the rest.

Key:
[1] = NCI Yeast Anticancer Drug Screen. Data for the rad50 strain (AID 155);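 further: 0% = growth of vehicle-only cultures of the same strain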; conditions: S. cerevisiae rad50 strain growth inhibition, stronger effect = higher value
In short: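 A DNA repair-deficient yeast mutant serves as the test organism; compound-induced growth inhibition is calculated against vehicle-treated cells.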

[2] = NCI Yeast Anticancer Drug Screen. Data for the mec2-1 strain (AID 157); conditions: S. cerevisiae mec2-1 strain, stronger effect = higher value
In short: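 Using mec2-1 yeast: add compound, measure growth, express inhibition versus vehicle-treated cultures.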

[3] = NCI Yeast Anticancer Drug Screen. Data for the sgs1 mgt1 strain (AID 161);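 further: 0% = growth of cultures given vehicle only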; conditions: S. cerevisiae sgs1 mgt1 strain, stronger effect = higher value
In short: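 This yeast growth screen uses a strain with defined DNA-repair lesions; compound-treated growth is compared with vehicle-treated growth.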

[4] = NCI Yeast Anticancer Drug Screen. Data for the cln2 rad14 strain (AID 165);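 further: 0% = growth equal to vehicle treated cultures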; conditions: S. cerevisiae cln2 rad14 strain, stronger effect = higher value
In short: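 Yeast strain cln2 rad14, bearing defects in cell cycle control and DNA repair, serves as the test system; values reflect growth inhibition compared with vehicle.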

[5] = NCI Yeast Anticancer Drug Screen. Data for the bub3 strain (AID 167); conditions: S. cerevisiae bub3 mutant strain, stronger effect = higher value
In short: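 Inhibition values come from growth of compound-treated mutant yeast normalised to vehicle-treated controls.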

[6] = NCI Yeast Anticancer Drug Screen. Data for the mlh1 rad18 strain (AID 175); conditions: S. cerevisiae mlh1 rad18 strain growth inhibition, stronger effect = higher value
In short: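 Steps: expose repair-defective yeast to compound; measure growth; express inhibition against vehicle-treated controls.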

[7] = at 5.0 µM (retest, dose inferred, filed as 0.5)
[8] = at 50.0 µM (retest, dose inferred, filed as 5.0)

SMILES | growth inhibition [1, 7] | growth inhibition [1, 8] | growth inhibition ([1]; at 50.0 µM) | growth inhibition [2, 7] | growth inhibition [2, 8] | growth inhibition ([2]; at 50.0 µM) | growth inhibition [3, 7] | growth inhibition [3, 8] | growth inhibition ([3]; at 50.0 µM) | growth inhibition [4, 7] | growth inhibition [4, 8] | growth inhibition ([4]; at 50.0 µM) | growth inhibition [5, 7] | growth inhibition [5, 8] | growth inhibition ([5]; at 50.0 µM) | growth inhibition [6, 7] | growth inhibition [6, 8] | growth inhibition ([6]; at 50.0 µM)
N#CC(C#N)=Cc1ccc(Cl)o1 | 2% | 54% | 59.6% | 4% | 47% | 50% | 2% | 24% | 61.8% | -6% | 26% | 42.4% | -2% | 35% | 45% | 1% | 29% | 82.8% (active)
CC(=O)OC1=CC2=CC[C@H]3[C@@H]4CCC(=O)[C@@]4(C)CC(=O)[C@]3(S)[C@@]2(C)CC1 | 14% | 18% | 77.5% (active) | 3% | 8% | 25.5% | 8% | -20% | -4.4% | -16% | -70% | -15.7% | -8% | -3% | 60.6% | -13% | 11% | 54.1%
COc1c(Br)cc(/C=C/[N+](=O)[O-])cc1Br | 98% (active) | 98% (active) | 92.4% (active) | 99% (active) | 99% (active) | 91.6% (active) | 98% (active) | 99% (active) | 89.8% (active) | 96% (active) | 97% (active) | 90.5% (active) | 99% (active) | 97% (active) | 88.2% (active) | 98% (active) | 98% (active) | 82.8% (active)
COc1cccc(C2N(Cc3ccc(N(CCCl)CCCl)cc3C)CCCN2Cc2ccc(N(CCCl)CCCl)cc2C)c1O | 7% | 94% (active) | 27.6% | -2% | 96% (active) | 10.2% | -2% | 97% (active) | 64.5% | -5% | 82% (active) | -12.6% | -6% | 89% (active) | 0.75% | 8% | 93% (active) | 40.1%
O=P(Oc1ccccc1)(Oc1ccccc1)Oc1ccccc1Cl | 5% | 0% | 29.4% | 3% | -8% | 0.05% | -4% | 4% | 13.6% | 0% | -14% | -6.1% | 2% | 28% | 66.5% | -13% | -3% | 51.6%
CCCCCCCCCCCCCC(=O)[O][Hg][c]1ccccc1 | 99% (active) | 93% (active) | 99.5% (active) | 100% (active) | 99% (active) | 99.6% (active) | 100% (active) | 99% (active) | 99.6% (active) | 99% (active) | 98% (active) | 99.6% (active) | 99% (active) | 99% (active) | 99.5% (active) | 99% (active) | 99% (active) | 99.6% (active)
OCC1N2CCC(CC2)C1(O)O (stereo not given) | -2% | 5% | -11.8% | 2% | -3% | -6.9% | -3% | 1% | 0.1% | 2% | 2% | -16.1% | 1% | -4% | 34.5% | -2% | -4% | -12.7%
[C-]#[O+].[C-]#[O+].[C-]#[O+].[C-]#[O+].[C-]#[O+].[Mo+2].[Mo+4].[c-]1[c-][c-][cH-][c-]1.[c-]1[c-][c-][cH-][c-]1.c1ccc([PH+](CC[PH+](c2ccccc2)c2ccccc2)c2ccccc2)cc1 | 82% (active) | 98% (active) | 90.5% (active) | 73% (active) | 99% (active) | 93% (active) | 91% (active) | 98% (active) | 92.3% (active) | 60% | 98% (active) | 92% (active) | 84% (active) | 98% (active) | 92.3% (active) | 79% (active) | 98% (active) | 90.5% (active)
C[C@@H]1C[C@H]2CC[C@H](O2)[C@H](C)C(=O)O[C@@H](C)C[C@@H]2CC[C@@H](O2)[C@@H](C)C(=O)O[C@H](C)C[C@H]2CC[C@H](O2)[C@H](C)C(=O)O[C@@H](C)C[C@@H]2CC[C@@H](O2)[C@@H](C)C(=O)O1 | 64% | 94% (active) | 84.3% (active) | 78% (active) | 97% (active) | 88% (active) | 88% (active) | 95% (active) | 87.8% (active) | 55% | 83% (active) | 81.6% (active) | 62% | 89% (active) | 84.3% (active) | 76% (active) | 96% (active) | 82.3% (active)
Cc1ccc(NC(=O)CBr)cc1 | 92% (active) | 99% (active) | 99.1% (active) | 97% (active) | 100% (active) | 99.2% (active) | 97% (active) | 97% (active) | 99.2% (active) | 97% (active) | 99% (active) | 98.8% (active) | 95% (active) | 99% (active) | 99% (active) | 94% (active) | 98% (active) | 99% (active)
